Bioassay records (PubChem BioAssay)
POLH inh: inhibitors of human DNA polymerase eta. Q9Y253. recombinant Pol eta, fluorescent DNA replication assay. Potency, µM (highest dose often 114 µM), for inactives: at the highest dose activity change, negative = inhibition, most hits filed as inhibitors. 1.2% of 390,000 active; note: % is set by controls: 0 for no effect and ±100 for the full control effect
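Pol eta (10 nM) was preincubated with compounds for 15 min at room temperature, after which fluorescent replication substrate (50 nM final) was added to start the reaction. Fluorescence was read kinetically at 0 and 10 min.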
POLB inh: DNA polymerase beta (human) inhibition; P06746; Pol beta primer extension/strand displacement, fluorescence kinetic; Potency, µM (highest dose often 114 µM), without a hit: top-dose activity change, negative = inhibition, actives largely listed as inhibitors; 1.3% of 340,000 active; AID 485314; note: % is set by controls: 0 for no effect and ±100 for the full control effect
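Kinetic readout of DNA synthesis with strand displacement by Pol beta. Compound and 10 nM enzyme sit 15 min at room temperature; 50 nM substrate starts the reaction, read immediately and at 10 min.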
Pol kappa inh: inhibitors of human DNA polymerase kappa. Q9UBT6. purified Pol kappa, fluorescent DNA synthesis assay, 10 min. Potency, µM (titrated, usually from 107 µM), for inactives: at the highest dose activity, negative = inhibition, actives largely listed as inhibitors. 0.53% of 400,000 active. AID 588579; note: % is set by controls: 0 for no effect and ±100 for the full control effect
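10 nM Pol kappa was preincubated with compounds for 15 min at room temperature. Reaction started with 50 nM (final) substrate. Fluorescence read kinetically at 0 and 10 min.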
Pol iota inh: DNA polymerase iota (human) inhibition; Q9UNA4; Pol iota fluorescent replication assay, 10 min; Potency, µM (titrated, usually from 115 µM), without a hit: at the top dose activity, negative = inhibition, actives largely listed as inhibitors; 1% of 390,000 active; AID 588590
Target sequence (Q9UNA4 whole entry, looked up): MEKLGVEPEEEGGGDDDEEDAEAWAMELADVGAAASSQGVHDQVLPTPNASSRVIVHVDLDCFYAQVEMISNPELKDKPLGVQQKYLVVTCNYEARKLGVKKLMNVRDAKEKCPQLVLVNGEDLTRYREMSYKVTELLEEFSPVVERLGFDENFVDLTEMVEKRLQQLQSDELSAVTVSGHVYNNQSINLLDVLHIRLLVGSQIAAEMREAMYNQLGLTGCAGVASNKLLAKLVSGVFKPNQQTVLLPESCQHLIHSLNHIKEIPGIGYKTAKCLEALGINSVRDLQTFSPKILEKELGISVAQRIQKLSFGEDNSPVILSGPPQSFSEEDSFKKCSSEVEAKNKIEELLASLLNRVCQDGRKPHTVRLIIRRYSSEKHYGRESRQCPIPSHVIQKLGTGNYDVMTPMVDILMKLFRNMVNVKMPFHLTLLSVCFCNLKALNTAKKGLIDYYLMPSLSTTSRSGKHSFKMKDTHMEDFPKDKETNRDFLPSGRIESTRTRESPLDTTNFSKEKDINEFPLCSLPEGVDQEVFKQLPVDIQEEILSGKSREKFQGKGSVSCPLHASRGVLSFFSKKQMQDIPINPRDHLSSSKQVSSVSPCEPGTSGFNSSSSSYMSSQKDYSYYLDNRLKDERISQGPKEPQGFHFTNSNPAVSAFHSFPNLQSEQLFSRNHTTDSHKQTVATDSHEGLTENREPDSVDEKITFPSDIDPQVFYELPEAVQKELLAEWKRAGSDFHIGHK
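Fluorescent replication assay read twice, at 0 min and 10 min after adding 50 nM (final) substrate. Enzyme (10 nM) and compounds were first incubated 15 min at room temperature; enzyme-free buffer wells were negative controls.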
FEN1 inh: inhibitors of human flap endonuclease 1. Recombinant FEN1 flap cleavage, fluorescence, 15 min. Potency, µM (titrated, usually from 114 µM), inactives show at the highest dose activity change, negative = inhibition, usual class: inhibitors. 0.35% of 390,000 active. P39748; note: % is set by controls: 0 for no effect and ±100 for the full control effect; nearly all actives have a fitted effect of over 65% in size
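With each library titrated from low to high concentration, compounds met 10 nM FEN1 for 15 min at room temperature before 50 nM substrate was added; readings at 0 and 15 min fed four-parameter Hill curve fits.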
WRN inhibitor: inhibitors of human WRN helicase | Q14191 | WRN helicase unwinding, fluorescent forked duplex, kinetic | Potency, µM (series often up to 114 µM), for the others: at the top dose activity change, negative = inhibition, most hits filed as inhibitors | 0.46% of 360,000 active; note: % is set by controls: 0 for no effect and ±100 for the full control effect; nearly all actives have a fitted effect of over 55% in size
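Primary qHTS, 1536-well format. 20 nM WRN + compound, 15 min RT; start with 100 nM forked fluorophore/quencher duplex, 2 mM ATP (final); kinetic read ex 525/em 598 nm.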
Starred values were filed as active, the others as inactive; u = inconclusive; x = no result shown; [ ] = remark or other dose. Rows were chosen to be rich in hits. Some 2.4% of all compounds tested hit in one or more screens of this group. Calls come from the whole dose curve; as a rule, active = well fitted curve in the direction sought with a large enough effect; inconclusive = small, poorly fitted or top-dose-only effect, or another doubt; inactive = no such curve, though single readings can be large; an effect the other way counts as inactive or inconclusive. Potency is the fitted concentration of half-maximal effect.

SMILES	POLH inh	POLB inh	Pol kappa inh	Pol iota inh	FEN1 inh	WRN inhibitor
O=C(Nc1cc(Cl)cc(Cl)c1)c1ccc(F)c(S(=O)(=O)N2CCCCCC2)c1	-13%	1%	-4%[60.1 µM]	10%	11%	x
COc1cc2c(NC3CCN(C(C)C)CC3)nc(N3CCCN(C)CC3)nc2cc1OCCCN(C)C	x	x	-17%	u	32µM*	x
CN[C@H](C)CCC=C(C)C	x	x	-4%[19.4 µM]	5%	-18%	x
Cc1cccc(C)c1-n1cccc1/C=C1/C(=N)N2C(=NC1=O)SN=C2S(C)(=O)=O	79µM*	u	-7%	65%	-4%	-12%[11.6 µM]
CCOC(=O)c1ccc2c(c1)C1C=CCC1C(C(=O)OCC)N2 (stereo not given)	u	u	-23%	u	u	-11%[57.1 µM]
COc1ccccc1C(=O)Nc1ccnn1C1CCN(Cc2cnc(N(C)C)s2)CC1	-9%	89µM*	1%	17%	18%	5%
CC(C)CNC(=O)COC(=O)c1c2c(nc3ccccc13)/C(=C/c1cccs1)CC2	u	18µM*	-8%	u	6%	-28%[57.1 µM]
Cc1cc(C(C)C)n2c(nc3ccccc32)c1C#N	x	-1%	x	x	x	x
COc1cccc(Cn2c(=O)cnc3cnc(Nc4ccccc4)nc32)c1	x	x	2%[60.1 µM]	x	x	x
N=C1SC(c2ccccc2)C(=O)N1c1ncc(Cc2ccccc2Cl)s1 (stereo not given)	u	18µM*	u	u	1%	u
O=C(COc1ccc(Cl)cc1)Nc1nnc(S(=O)(=O)N2CCc3ccccc32)s1	u	11%	-7%	7%	2%	x
Cc1nc2ccccc2n1CCc1nc2c3ccccc3nc(SCC(=O)NCc3ccco3)n2n1	u	40µM*	-7%	u	-17%	-27%
Cc1ccc(C(=O)NCC(=O)OCC(=O)c2c(N)n(C)c(=O)n(C)c2=O)s1	u	35µM*	-6%	u	6%	-4%[57.1 µM]
O=C(CCc1nc2sc3c(c2c(=O)[nH]1)CCCC3)NCCc1ccccc1	u	x	u	50µM*	0%	-9%[11.6 µM]
Cc1c(NC(=O)c2ccc3c(c2)C(=O)N(Cc2ccco2)C3=O)cccc1C(=O)O	32µM*	u	u	u	-4%	-13%[11.6 µM]
O=C(O)c1cccc(N/N=C/c2ccc(F)c(F)c2)c1	-3%	-24%	-3%	110%	9%	-2%
c1cc2[nH]snc2c2nc(C3CC3)nc12	79µM*	4%	-8%	u	u	-15%[57.1 µM]
COc1ccc(Cc2nnc(SCC(=O)Nc3cc(Cl)ccc3OC)[nH]c2=O)cc1	-18%	x	-13%	9%	-11%	-25%
Cc1cc(C)nc(S/C=C/C(=O)c2ccccc2F)n1	-4%	-11%	-16%	4.5µM*	3%	u
NNC(=S)NCc1ccco1	-9%	0%	-30%	20µM*	2%	-13%
COc1ccc([N+](=O)[O-])cc1C(=O)Nc1ccc(Cc2ccncc2)cc1	4%	11µM*	-11%	8%	-14%	0%
CCOC(=O)C1=C(COc2ccccc2)NC(=O)NC1c1cccc([N+](=O)[O-])c1 (stereo not given)	6%	3%	-5%	40µM*	-23%	-13%[11.6 µM]
O=C(COc1ccc(/C=N/NC(=O)c2cccnc2)cc1)Nc1ccccc1	u	32µM*	-1%	49%	1%	-26%
COc1cccc(NC(=O)C/C(C)=N/NC(=O)c2ccccc2Cl)c1	2%	0%	10%	u	-10%	5%
O=c1c2c(nc3c(-c4ccc(Cl)cc4)c[nH]n13)CCC2	-17%	89µM*	-9%	20%	-5%	-7%[57.1 µM]
SMILES	POLH inh	POLB inh	Pol kappa inh	Pol iota inh	FEN1 inh	WRN inhibitor
O=c1oc2c(-c3ccc([N+](=O)[O-])cc3)cc(O)cc2s1	u	u	u	50µM*	-1%	56µM*
Cc1cc(C)c2oc(-c3ccc(C)c(NC(=O)/C=C/c4ccco4)c3)nc2c1	u	u	-38%	22µM*	u	x
O=C1NC(=O)/C(=C/c2cc3c(cc2Br)OCO3)S1	-12%	-18%	0%	u	-8%	-24%
Cc1cc(C)cc(NC(=O)N2CCC(CN3CCc4ccccc4C3)CC2)c1	-13%	0%	1%	-6%	8%	x
Cc1ccc(NC(=O)c2oc3ccccc3c2NC(=O)c2ccc(F)c(F)c2)cc1	-30%	17%	-1%	21%	20%	x
Cc1ccc(C(=O)Nc2sc3c(c2C(=O)O)CCCC3)o1	-13%	-11%	4%	10%	13%	-1%
O=C(Nc1nnc(-c2ccc(F)cc2)s1)c1ccco1	-13%	35%	-2%	15%	-13%	0%
COC(=O)CCC(=O)OC1(C)C(=O)C=C2C=C(C3CC3)N(Cc3ccco3)C=C2C1=O (stereo not given)	-2%	-20%	-3%	50%	-18%	2%
CCCn1c(SCC(=O)NC(=O)NCc2ccco2)n[nH]c1=O	x	14µM*	x	x	x	x
Fc1ccc(CCNc2ncnc3nc[nH]c23)cc1	x	x	2%	-1%	-11%	x
O=C(c1ccco1)N(c1ccccn1)c1ccccn1	-9%	26%	2%	0%	1%	-10%
OC(CN1C=CCc2ccccc21)c1ccc(Cl)cc1Cl (stereo not given)	x	x	4%	-13%	-4%	x
O=C(CSc1nc(NS(=O)(=O)c2ccccc2)cc(=O)[nH]1)Nc1ccccc1Cl	-16%	u	-3%	73%	2%	-12%
O=C1NC(=S)/C(=C\c2ccc(-c3ccccc3Cl)o2)S1	16µM*	40µM*	u	u	u	50µM*
COC(=O)[C@@H]1CCCN1S(=O)(=O)Cc1ccccc1	x	x	12%	5%	-3%	x
O=C(COc1cccc([N+](=O)[O-])c1)N/N=C/c1ccco1	u	-18%	-31%	28µM*	13%	3%[11.6 µM]
